# Experimental data as given in PubChem BioAssay (NCATS).
# Results filed as inconclusive are left out. A call without a number means that no potency is given here. Active and inactive are the calls of the source. The call rests on the fitted dose curve; in most records, active means well fitted curve in the direction sought with a large enough effect; inconclusive means small, poorly fitted or top-dose-only effect, or another doubt; inactive means no such curve, though single readings can be large; an effect the other way counts as inactive or inconclusive.
# Columns and labels:
# MKL-2 = assay: qHTS assay to identify novel small-molecules to repurpose for Merkel cell carcinoma treatment (AID 1296009); conditions: MCC and control cell lines, CellTiter-Glo viability, 72 h; series mostly up to 46 µM; further: nearly all actives have a fitted effect of over 60% in size
# Outline: (§1)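 Luminescence from CellTiter-Glo, read 10 min after addition at room temperature, reported viability following a 72 hr, 37 degree celsius treatment with NPC or MIPE compounds in titration; values normalized to plate controls.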
# WaGa = assay: as above; conditions: MCC and control cell lines, CellTiter-Glo viability, 72 h; series mostly up to 46 µM
# Outline: as §1
# UISO = assay: as above; conditions: MCC and control cell lines, CellTiter-Glo viability, 72 h; series mostly up to 46 µM
# Outline: as §1
# C33A = assay: Primary qHTS to identify gynecologic anti-cancer compounds using libraries of approved drugs and bioactive compounds (AID 1345084); conditions: Gynecologic cancer cell panel viability, ATPlite luminescence, 48 h; series mostly up to 57.5 µM; further: nearly all actives have a fitted effect of over 55% in size
# Outline: (§2)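 Measured: luminescence after ATPlite addition (15 min, RT). Exposure: 48 h, 37 C, 5% CO2.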
# Es-2 = assay: as above; conditions: Gynecologic cancer cell panel viability, ATPlite luminescence, 48 h; series mostly up to 57.5 µM
# Outline: as §2
# Hek293T = assay: as above; conditions: Gynecologic cancer cell panel viability, ATPlite luminescence, 48 h, control line for the selectivity index; series mostly up to 57.5 µM
# Outline: as §2
# JEG-3 = assay: as above; conditions: Gynecologic cancer cell panel viability, ATPlite luminescence, 48 h; series mostly up to 57.5 µM
# Outline: as §2
# OV90 = assay: as above; conditions: Gynecologic cancer cell panel viability, ATPlite luminescence, 48 h; series mostly up to 57.5 µM
# Outline: as §2
# SKOV3 = assay: as above; conditions: Gynecologic cancer cell panel viability, ATPlite luminescence, 48 h; series mostly up to 57.5 µM
# Outline: as §2
# Tov-21-G = assay: as above; conditions: Gynecologic cancer cell panel viability, ATPlite luminescence, 48 h; series mostly up to 57.5 µM
# Outline: as §2
# HeLa = assay: as above; conditions: Gynecologic cancer cell panel viability, ATPlite luminescence, 48 h; series mostly up to 57.5 µM
# Outline: as §2
# PA-1 = assay: as above; conditions: Gynecologic cancer cell panel viability, ATPlite luminescence, 48 h; series mostly up to 57.5 µM
# Outline: as §2
# [1] = qHTS assay to identify inhibitors of the type 1 interferon - major histocompatibility complex class I in skeletal muscle: Counter screen cell viability and HiBit confirmation (AID 1347412); conditions: iHSKM muscle cells + IFN-b, HiBiT or CellTiter-Glo, 24 h; Potency: HiBiT; Viability, at 45.9 µM (top of the series); further: nearly all actives have a fitted effect of over 60% in size
# Outline: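 HLA-B*08:01–HiBiT knock-in immortalized human myoblasts (C25cl48) stimulated with 4.0 ng/ml human IFN-beta and dosed with compound in a 12-point 1:3 titration (top final 46 uM). After 24 hrs at 37 C, HiBiT lytic luminescence or CellTiter Glo ATP read out.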
# CASKI = assay: Primary qHTS to identify gynecologic anti-cancer compounds using libraries of approved drugs and bioactive compounds (AID 1345084); conditions: Gynecologic cancer cell panel viability, ATPlite luminescence, 48 h; series mostly up to 57.5 µM; further: nearly all actives have a fitted effect of over 55% in size
# Outline: as §2
# Tov112D = assay: as above; conditions: Gynecologic cancer cell panel viability, ATPlite luminescence, 48 h; series mostly up to 57.5 µM
# Outline: as §2
# Potency means the concentration at half of the fitted maximal effect.
compound,measurement,setting,value
C#CCC(Cc1cnc2nc(N)nc(N)c2n1)c1ccc(C(=O)N[C@@H](CCC(=O)O)C(=O)O)cc1 (stereo not given in full),Potency,MKL-2,inactive
same,Potency,WaGa,526 nM (active)
O=C1NCCc2[nH]c(-c3ccncc3)cc21,Potency,MKL-2,13200 nM (active)
same,Potency,UISO,4180 nM (active)
CNC(=O)c1cccc(-c2ccc3c(N4CCOC[C@H]4C)nc(N4CCOC[C@H]4C)nc3n2)c1,Potency,MKL-2,inactive
same,Potency,UISO,166 nM (active)
O=C(O)c1ccc(Nc2ncc3c(n2)-c2ccc(Cl)cc2C(c2c(F)cccc2F)=NC3)cc1,Potency,MKL-2,inactive
same,Potency,UISO,inactive
same,Potency,C33A,inactive
same,Potency,Es-2,inactive
same,Potency,Hek293T,inactive
same,Potency,JEG-3,inactive
same,Potency,OV90,inactive
same,Potency,SKOV3,inactive
same,Potency,Tov-21-G,inactive
CN(C)c1ccc2cc(C(=O)N[C@@H](CCCN=C(N)CCl)C(=O)NCc3ccccc3)ccc2c1,Potency,MKL-2,26400 nM (active)
same,Potency,UISO,13200 nM (active)
O=C(NC1CC1)c1cccc(-c2ccc3c(NC(=O)C4CC4)n[nH]c3c2)c1,Potency,MKL-2,inactive
CCNC(=O)c1cc2c(-c3cc(OCCN4CCCC4)c(Cl)cc3Cl)nc(N)nc2s1,Potency,MKL-2,inactive
same,Potency,UISO,2960 nM (active)
same,Potency,WaGa,1180 nM (active)
COc1cc(CCc2cc(NC(=O)c3ccc(N4C[C@@H](C)N[C@@H](C)C4)cc3)n[nH]2)cc(OC)c1,Potency,MKL-2,inactive
same,Potency,UISO,23500 nM (active)
same,Potency,WaGa,inactive
same,Potency,HeLa,25100 nM (active)
same,Potency,Hek293T,inactive
same,Potency,JEG-3,inactive
same,Potency,PA-1,20000 nM (active)
same,Potency,[1],inactive
COc1ccc(C=Cc2cc(OC)c(OC)c(OC)c2)cc1NC(=O)[C@H](N)CO,Potency,MKL-2,6.6 nM (active)
same,Potency,UISO,5.3 nM (active)
CC(=O)ON=C1C(c2c(O)[nH]c3cc(Br)ccc23)=Nc2ccccc21,Potency,MKL-2,inactive
CCNC(=O)Nc1ccc(-c2nc3c(c(N4CCOC[C@H]4C)n2)CCN(C2COC2)C3)cc1,Potency,MKL-2,inactive
same,Potency,UISO,3720 nM (active)
CC(N[C@H]1CCCC[C@H]1NC(=O)c1ccc(Cl)cc1)c1cccc2ccccc12 (stereo not given in full),Potency,MKL-2,418 nM (active)
same,Potency,UISO,inactive
CCS(=O)(=O)Nc1ccc2[nH]c(O)c(C(=Nc3ccc(CN4CCCCC4)cc3)c3ccccc3)c2c1,Potency,MKL-2,inactive
same,Potency,UISO,20900 nM (active)
same,Potency,[1],625 nM (active)
O=C(Nc1cccc(Nc2ncc(Br)c(NCCc3cnc[nH]3)n2)c1)N1CCCC1,Potency,MKL-2,5900 nM (active)
same,Potency,UISO,16600 nM (active)
same,Potency,WaGa,2960 nM (active)
Cc1ccc([N+](=O)[O-])cc1S(=O)(=O)N(C)N=Cc1cnc2ccc(Br)cn12,Potency,MKL-2,209 nM (active)
same,Potency,UISO,41.8 nM (active)
Cc1ccc2nc(NCCN)c3ncc(C)n3c2c1,Potency,MKL-2,14800 nM (active)
same,Potency,UISO,20900 nM (active)
same,Potency,[1],3130 nM (active)
Nc1nc(=O)n([C@H]2C[C@H](O)[C@@H](CO)O2)cc1F,Potency,MKL-2,inactive
same,Potency,UISO,209 nM (active)
same,Potency,WaGa,93.5 nM (active)
Cn1cc(-c2cnn3c(N)c(Br)c([C@H]4CCCNC4)nc23)cn1,Potency,MKL-2,1320 nM (active)
same,Potency,WaGa,1320 nM (active)
COc1ccc(C[C@@H](C)[C@@H](C)Cc2ccc(OC)c(OC)c2)cc1OC,Potency,MKL-2,3720 nM (active)
same,Potency,UISO,1320 nM (active)
same,Potency,WaGa,833 nM (active)
CC(C)NC[C@@H](C(=O)N1CCN(c2ncnc3c2[C@H](C)C[C@H]3O)CC1)c1ccc(Cl)cc1,Potency,MKL-2,1660 nM (active)
same,Potency,WaGa,2090 nM (active)
CN(C)CC(=O)N1CCC(c2ccc(NC(=O)c3ncc(C#N)[nH]3)c(C3=CCCCC3)c2)CC1,Potency,MKL-2,inactive
same,Potency,UISO,inactive
same,Potency,C33A,inactive
same,Potency,CASKI,inactive
same,Potency,Es-2,inactive
same,Potency,HeLa,inactive
same,Potency,Hek293T,inactive
same,Potency,JEG-3,inactive
same,Potency,OV90,inactive
same,Potency,SKOV3,inactive
same,Potency,Tov-21-G,inactive
N#CC(=Cc1ccc(O)c(O)c1)C(=O)NCc1ccccc1,Potency,MKL-2,inactive
Cc1cncc2cccc(S(=O)(=O)N3CCCN(C(=O)CN)C[C@@H]3C)c12,Potency,MKL-2,inactive
same,Potency,UISO,inactive
same,Potency,C33A,inactive
same,Potency,CASKI,inactive
same,Potency,Es-2,inactive
same,Potency,Hek293T,inactive
same,Potency,JEG-3,inactive
same,Potency,OV90,inactive
same,Potency,PA-1,inactive
same,Potency,Tov-21-G,inactive
same,Potency,Tov112D,inactive
CCc1cnn2c(NCc3ccc[n+]([O-])c3)cc(N3CCCC[C@@H]3CCO)nc12,Potency,MKL-2,41.8 nM (active)
same,Potency,UISO,93.5 nM (active)
CCOC(=O)C1=C(C)NC(=S)NC1c1cccc(O)c1 (stereo not given),Potency,MKL-2,inactive
same,Potency,UISO,148 nM (active)
same,Potency,WaGa,52.6 nM (active)
